Screening data (PubChem)
FLuc counter: firefly luciferase modulation, counter-screen for miR-21 project. Potency, µM (doses to about 57.5 µM), hits mostly inhibitors. 360,000 compounds, 6.9% hits. purified FLuc, Km substrates, luminescence inhibition. P08659; note: nearly all actives have a fitted effect of over 55% in size
Target sequence (P08659 whole entry, looked up): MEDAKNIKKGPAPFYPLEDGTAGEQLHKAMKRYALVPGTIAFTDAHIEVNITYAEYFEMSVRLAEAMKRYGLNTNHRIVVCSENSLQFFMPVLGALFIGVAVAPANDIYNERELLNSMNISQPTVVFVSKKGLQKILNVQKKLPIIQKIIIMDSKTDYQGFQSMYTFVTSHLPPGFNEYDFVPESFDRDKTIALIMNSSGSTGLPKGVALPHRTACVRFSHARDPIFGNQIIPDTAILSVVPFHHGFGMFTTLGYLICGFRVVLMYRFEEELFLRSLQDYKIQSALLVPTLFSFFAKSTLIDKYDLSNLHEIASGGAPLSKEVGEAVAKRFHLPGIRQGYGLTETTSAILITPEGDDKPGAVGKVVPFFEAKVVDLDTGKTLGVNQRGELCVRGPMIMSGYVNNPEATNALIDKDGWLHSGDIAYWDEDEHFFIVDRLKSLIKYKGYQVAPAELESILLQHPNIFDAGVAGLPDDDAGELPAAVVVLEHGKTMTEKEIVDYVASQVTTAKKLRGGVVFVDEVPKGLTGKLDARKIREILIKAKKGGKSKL
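Purified P. pyralis luciferase, 10 nM final, with Km-level 10 uM D-luciferin and 10 uM ATP in 50 mM Tris acetate pH 7.5, 10 mM Mg acetate, 0.01% Tween-20, 0.05% BSA; 6-point qHTS titration about 60 µM downward; luminescence read.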
Luc counter: blocks Kinase-Glo luciferase, a counter-screen artifact | Q27757 | Kinase-Glo luciferase, ATP luminescence, 8 min | Potency, µM (top dose mostly 38.3 µM), usual class: inhibitors | 200,000 compounds, 0.28% hits | AID 1379; note: nearly all actives have a fitted effect of over 60% in size
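Substrate mix (final 50 mM imidazole pH 7.2, 50 mM KCl, 7 mM MgCl2, 10 uM ATP, 0.01% Tween 20, 0.05% BSA) plus pin-tool compound, then Kinase-Glo detection mix; 8 min ambient, luminescence read.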
SMN2 splice enh: SMN2 splice variant enhancement. 210,000 compounds, 2.8% hits. Potency, µM (titrated, usually from 46.1 µM), actives largely listed as activators. HEK293 SMN2-luciferase splicing reporter, luminescence, 30-36 h; note: nearly all actives have a fitted effect of over 55% in size
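HEK293 cells carry an SMN2 […]–luciferase reporter in which exon 7 inclusion puts luciferase in frame. Cells were plated 10-12 h before compound addition, then incubated 30-36 h at 37C. ONE-Glo luminescence was read; sodium butyrate at 4.5 mM final served as control.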
NPC1 prom act: activators of NPC1 promoter; 320,000 compounds, 2.4% hits; Potency, µM (doses to about 9.22 µM), usual class: activators; Huh7 NPC1 promoter luciferase reporter, 24 h; note: nearly all actives have a fitted effect of over 60% in size
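In 1536-well qHTS, Huh7 cells harboring an NPC1 promoter–luciferase construct received compound for 24 h; activation was quantified by luminescence following luciferase reagent addition.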
Rab9 promoter act: Rab9 promoter activation; Huh7 Rab9 promoter-luciferase reporter, luminescence, 24 h; Potency, µM (top dose mostly 9.22 µM), hits mostly activators; 320,000 compounds, 2.8% hits; note: nearly all actives have a fitted effect of over 60% in size
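Quantitative HTS format; Huh7 Rab9-luciferase reporter cells (1500/well) receive compound 2 h post-plating, incubate 24 h at 37 °C, then get luciferase reagent for 10 min before luminescence reading.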
Numbers stand for hits; [ ] = another dose, or the depositor's remark. Hits are enriched below; roughly 7.3% of the tested compounds scored in any of these assays. Calls come from the whole dose curve; as a rule, active = well fitted curve in the direction sought with a large enough effect; inconclusive = small, poorly fitted or top-dose-only effect, or another doubt; inactive = no such curve, though single readings can be large; an effect the other way counts as inactive or inconclusive.

`Cc1nc(Nc2ccc(S(N)(=O)=O)cc2)sc1C(=O)Nc1ccccc1` gave FLuc counter inactive, Luc counter inactive, SMN2 splice enh inactive, NPC1 prom act inactive and Rab9 promoter act inactive.
CC(C)[C@H](NC(N)=O)C(=O)Nc1ccc(Oc2ccccc2)cc1 was read as FLuc counter inactive, Luc counter inactive, SMN2 splice enh inactive, NPC1 prom act inactive and Rab9 promoter act inactive.
Cc1ccnc(NC(=O)c2cccc(S(=O)(=O)N3CCCc4ccccc43)c2)c1 was read as FLuc counter 4.8µM, NPC1 prom act inactive and Rab9 promoter act inactive.
Screening CC1(C)Cc2c(sc(NC(=O)C(=O)N3CCCC3)c2C(N)=O)CO1 returned FLuc counter inactive, NPC1 prom act inactive and Rab9 promoter act inactive.
O=C1CCCc2nc3c(cc21)C(O)Oc1ccccc1-3 (centres undefined) was read as FLuc counter inactive, Luc counter inactive, NPC1 prom act inactive and Rab9 promoter act inactive.
CCC(C)O (centres undefined) was read as SMN2 splice enh inactive.
CC(=O)Nc1ccc(C)cc1-c1nc2ccccc2n(CC(=O)Nc2cc(Cl)ccc2C)c1=O was read as FLuc counter inactive.
For O=C(NNC(=O)C12CC3CC(CC(C3)C1)C2)c1ccccc1F the results were FLuc counter inactive, NPC1 prom act inactive and Rab9 promoter act inactive.
Screening Cc1csc(=N)n1-c1ccc(Cl)cc1 returned FLuc counter 9.5µM, Luc counter inactive, SMN2 splice enh inactive, NPC1 prom act inconclusive and Rab9 promoter act 3.5µM.
Screening Cc1ccc2oc(C(=O)N(Cc3ccncc3)CC3CCCO3)c(C)c2c1 (centres undefined) returned FLuc counter 11µM, NPC1 prom act inconclusive and Rab9 promoter act inconclusive.
O=C(N/N=C/c1cccnc1)c1ccc([N+](=O)[O-])cc1Cl was read as FLuc counter inconclusive, NPC1 prom act inactive and Rab9 promoter act inactive.
`COc1cccc(C(=O)Nc2cccc(OCC(=O)O)c2)c1` gave FLuc counter 23.9µM, Luc counter inactive, SMN2 splice enh inactive, NPC1 prom act inactive and Rab9 promoter act inactive.
Screening O=C(NCc1ccc2c(c1)OCO2)c1ccco1 returned FLuc counter inactive, Luc counter inactive, SMN2 splice enh inactive, NPC1 prom act inactive and Rab9 promoter act inactive.
Screening O=C(CN1C(=O)S/C(=C\C=C\c2ccccc2)C1=O)N1CCOCC1 returned FLuc counter 4.8µM, NPC1 prom act inactive and Rab9 promoter act inactive.
`COc1ccccc1OCCNC(=O)CNC(=O)c1ccc2c(c1)OCO2` gave FLuc counter inactive, NPC1 prom act inactive and Rab9 promoter act inactive.
Cc1ccc(-n2ncc3c(N4CCCCCC4)ncnc32)cc1Cl was read as FLuc counter 0.426µM.
CCc1ccc(C(=O)NC(CCSC)C(=O)OC)cc1 (centres undefined) was read as FLuc counter 19µM, Luc counter inactive, SMN2 splice enh inactive, NPC1 prom act inactive and Rab9 promoter act inactive.
CCOc1ccc2nc(NC(=S)N(C)C)sc2c1 was read as FLuc counter 1.35µM, Luc counter inactive, SMN2 splice enh 3.98µM, NPC1 prom act 0.708µM and Rab9 promoter act 0.794µM.
For CC(=O)Nc1ccccc1-c1nc2ccccc2n(CC(=O)Nc2cccc(C)c2C)c1=O the results were FLuc counter inactive.
For COc1ccc2c(c1)C1=NN(/C(C)=C\C(C)=O)C(c3ccccc3)C1CC2 (centres undefined) the results were FLuc counter 19µM, Luc counter inactive, SMN2 splice enh inactive, NPC1 prom act inactive and Rab9 promoter act inactive.
Cc1cccc(S(=O)(=O)c2cn(Cc3ccccc3)c3cc(N4CCCCC4)c(F)cc3c2=O)c1 was read as FLuc counter inactive.
For CC(C)CNC(=O)C1CCN(Cc2ccc(OCc3ccccc3)cc2)CC1 the results were FLuc counter 17µM, Luc counter inactive, SMN2 splice enh inconclusive, NPC1 prom act inactive and Rab9 promoter act inconclusive.
`COc1ccc(-c2[nH]ncc2N=Nc2ccccc2)cc1` gave FLuc counter inactive, Luc counter inactive, SMN2 splice enh inconclusive, NPC1 prom act inactive and Rab9 promoter act inactive.
`O=C(NCCc1ccccc1)c1ccc(-c2ccc(F)cc2)o1` gave FLuc counter 21µM, Luc counter inactive, SMN2 splice enh inactive, NPC1 prom act inactive and Rab9 promoter act inactive.
CCOc1ccc(CNC(=O)CCC(=O)N2CC(C)Sc3ccccc32)cc1 (centres undefined) was read as FLuc counter inactive.
`CC1=NN(c2ccccc2)C(=O)C1N=Nc1ccc(S(N)(=O)=O)cc1` (centres undefined) gave FLuc counter inactive, NPC1 prom act inactive and Rab9 promoter act inactive.
`O=C(Nc1cccc(-c2ccc(N3CCOCC3)nn2)c1)c1ccc([N+](=O)[O-])cc1` gave FLuc counter 2.4µM, NPC1 prom act 3.5µM and Rab9 promoter act 2.5µM.
